In PubChem BioAssay one finds z-score and composite z-score data, which are given here for nine compounds.

Activity calls are given as the source filed them. Unless noted, how the calls were made is not given here.

The nature of test [1]: resazurin metabolic signal in HepG2 cells – cell-based, resazurin fluorescence, 24 h, PK04 Diversity Set, profiling panel (AID 1172). The following applies: HepG2 viability, higher = more signal. (In general: Resazurin is reduced to fluorescent resorufin, in cell work by metabolically active cells.)
A short description of test [2]: budding yeast growth changes without added modifier – OD600, strain BY4716, 24 h, basal condition, primary screen (AID 1173). The note with it: S. cerevisiae BY4716 growth, OD600, 24 h; higher = more signal, called active from +8 up or from −8 down.
A short description of test [3]: viability profiling in MM1S myeloma cells – cell-based, resazurin fluorescence, basal, 24 h, PK04 Diversity Set, profiling panel (AID 1174).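 Further: MM1S multiple myeloma cell line.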 The note with it: higher = more signal, called active from +8 up or from −8 down.
The target of test [4] is Dihydroorotate dehydrogenase (quinone), mitochondrial (Plasmodium falciparum (isolate 3D7)) (UniProt Q08210). The test can be described thus: inhibition of P. falciparum DHODH – biochemical, C-terminal His tag, absorbance 600 nm, primary screen (AID 1175).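 Further: recombinant parasite enzyme with a five histidine tag at its C terminus.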 The following applies: PfDHODH enzyme, DCIP absorbance 600 nm; higher = more signal, called active from +8 up or from −8 down.

A short description of test [5]: inhibition of PAO1 biofilm formation – strain PAO1, LB-PBS medium, absorbance 600 nm, primary screen (AID 1176). The note with it: P. aeruginosa PAO1 growth/biofilm, A600, 12 h; higher = more signal.
Test [6] in a line: growth modulation of vineyard yeast isolate – strain RM11-1a, OD600, basal, 24 h, primary screen (AID 1177).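 Further: cultures grown under basal conditions with no added stressor.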 The note with it: S. cerevisiae RM11-1a growth, OD600, 24 h; higher = more signal, called active from +8 up or from −8 down.
The nature of test [7]: growth of efflux-deficient E. coli DRC39 – strain DRC39, OD650, 24 h, E. coli filamentation inducers, primary screen (AID 1178).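 Further: growth measured as culture turbidity by optical density at 650 nm.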 The following applies: E. coli DRC39 acrAB, higher = more signal, called active from +8 up or from −8 down.
A short description of test [8]: growth of efflux-deficient E. coli DRC39 – strain DRC39, OD650, 48 h, E. coli filamentation inducers, primary screen (AID 1179).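 Further: screen aims at cell division blockers that make cells filament.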 The note with it: E. coli DRC39 delta-acrAB growth, higher = more signal, called active from +8 up or from −8 down.
The nature of test [9]: viability profiling in RPMI8226 myeloma cells – cell-based, resazurin fluorescence, basal, 24 h, PK04 Diversity Set, profiling panel (AID 1180).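 Further: RPMI8826 multiple myeloma cell line at 5000 cells per well.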 The following applies: higher = more signal.
Test [10] has as its target E3 ubiquitin-protein ligase XIAP (Homo sapiens) (UniProt P98170). Put plainly: small molecules binding XIAP protein – biophysical, small-molecule microarray, fluorescence 635 nm, primary screen (AID 1181).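 Further: score merges 667 nm emission and signal to noise over triplicate slides.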 The following applies: higher = more signal.
Test [11] concerns XIP peptide (Xip251-270) binding. Put plainly: XIP fragment 251-270 binding compounds – biochemical, small-molecule microarray, fluorescence 635/667 nm, 0.1 µg/mL protein, primary screen (AID 1182). The note with it: fluorescent protein binding, 635 nm, higher = more signal, called active from +8 up or from −8 down.
A further test concerns XIP peptide (Xip251-270). Put plainly: compounds binding XIP fragment 251-270 – biochemical, small-molecule microarray, fluorescence 635/667 nm, 0.5 µg/mL protein, primary screen (AID 1183). The note with it: fluorescence 635 nm, higher = more signal.
Test [12] is described as follows: blood-stage malaria parasite viability loss – strain 3D7, DAPI fluorescence, 100 nL, primary screen (AID 1184).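 Further: parasites grown inside human red blood cells in medium with human serum.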 The following applies: P. falciparum 3D7 growth, 3 d, higher = more signal.
Test [13] has as its target Homeobox protein Hox-A13 (Mus musculus) (UniProt Q62424). Put plainly: disruptors of Hoxa13 oligonucleotide interaction – biochemical, fluorescence polarization, labeled oligonucleotide, primary screen (AID 1185). The following applies: Hoxa13:DNA binding, 15 min, higher = more signal, called active from +8 up or from −8 down. Background: Polarisation of emitted light reports the rotation of a fluorescent probe.

The nature of test [14]: blockers of DNA damage checkpoint Chk1 activation – imaging, HeLa, hydroxyurea, phospho-Chk1 antibody, percent positive cells, primary screen (AID 1186). The following applies: hydroxyurea-induced phospho-Chk1 immunofluorescence imaging, higher = more signal.
A short description of test [15]: blockers of DNA damage checkpoint Chk1 activation – imaging, HeLa, hydroxyurea, phospho-Chk1 nuclear intensity, primary screen (AID 1187). The following applies: hydroxyurea-induced phospho-Chk1 immunofluorescence imaging, higher = more signal.

Sequence of Homeobox protein Hox-A13 (Mus musculus) (Q62424 whole entry, looked up): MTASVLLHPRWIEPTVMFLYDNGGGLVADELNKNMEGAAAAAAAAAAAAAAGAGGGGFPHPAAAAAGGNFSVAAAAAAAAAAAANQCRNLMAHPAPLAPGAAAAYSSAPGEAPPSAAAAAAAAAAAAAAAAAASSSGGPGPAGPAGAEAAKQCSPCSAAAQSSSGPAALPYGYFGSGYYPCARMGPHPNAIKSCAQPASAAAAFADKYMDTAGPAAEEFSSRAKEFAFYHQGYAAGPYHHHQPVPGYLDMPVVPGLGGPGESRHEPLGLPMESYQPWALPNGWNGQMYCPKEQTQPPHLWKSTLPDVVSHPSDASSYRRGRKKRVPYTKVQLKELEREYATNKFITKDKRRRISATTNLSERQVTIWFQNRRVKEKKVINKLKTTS
Sequence of E3 ubiquitin-protein ligase XIAP (Homo sapiens) (P98170 whole entry, looked up, the tested form may be a part): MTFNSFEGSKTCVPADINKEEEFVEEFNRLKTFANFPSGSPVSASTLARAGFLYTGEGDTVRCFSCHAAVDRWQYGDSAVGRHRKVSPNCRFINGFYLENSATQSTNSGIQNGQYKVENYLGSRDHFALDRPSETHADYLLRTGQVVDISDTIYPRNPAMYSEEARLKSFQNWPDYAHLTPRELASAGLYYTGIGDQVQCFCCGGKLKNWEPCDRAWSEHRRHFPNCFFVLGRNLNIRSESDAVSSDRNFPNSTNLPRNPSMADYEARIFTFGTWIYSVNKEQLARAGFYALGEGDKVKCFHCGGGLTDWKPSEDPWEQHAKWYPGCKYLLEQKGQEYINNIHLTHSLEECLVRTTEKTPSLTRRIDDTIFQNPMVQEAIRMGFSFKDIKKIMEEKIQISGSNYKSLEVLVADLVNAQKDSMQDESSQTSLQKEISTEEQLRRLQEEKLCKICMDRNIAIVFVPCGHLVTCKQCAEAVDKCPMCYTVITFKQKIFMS
Sequence of Dihydroorotate dehydrogenase (quinone), mitochondrial (Plasmodium falciparum (isolate 3D7)) (Q08210 whole entry, looked up): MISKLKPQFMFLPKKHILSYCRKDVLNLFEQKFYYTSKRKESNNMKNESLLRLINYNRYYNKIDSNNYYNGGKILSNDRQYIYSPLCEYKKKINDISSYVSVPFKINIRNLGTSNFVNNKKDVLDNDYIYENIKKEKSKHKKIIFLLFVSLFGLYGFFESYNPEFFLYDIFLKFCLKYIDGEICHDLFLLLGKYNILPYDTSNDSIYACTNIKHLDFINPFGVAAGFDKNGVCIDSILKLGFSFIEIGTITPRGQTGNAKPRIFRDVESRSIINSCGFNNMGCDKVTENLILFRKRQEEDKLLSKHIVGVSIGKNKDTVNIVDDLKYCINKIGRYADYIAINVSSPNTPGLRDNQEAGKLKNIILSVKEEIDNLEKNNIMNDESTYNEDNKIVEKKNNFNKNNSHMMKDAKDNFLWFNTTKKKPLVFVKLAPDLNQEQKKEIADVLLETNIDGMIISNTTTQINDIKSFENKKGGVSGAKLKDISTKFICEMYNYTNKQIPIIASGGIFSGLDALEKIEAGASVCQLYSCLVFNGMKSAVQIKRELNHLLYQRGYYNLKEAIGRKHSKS

On to `O=C(NCc1ccccc1)[C@@H]1c2ccccc2C(=O)N(C2Cc3ccccc3C2)[C@H]1c1ccc(CO)cc1`, for which the z-score is -0.786 in test [1]; 0.848 (inactive) in [2]; -0.139 (inactive) in test [3]; 0.581 (inactive) in [5]; 0.644 (inactive) in [6]; 0.0426 (inactive) in [7]. The z-score in test [8] was -0.15 (inactive); in test [9], 0.12; in test [12], -0.276; in [13], -2.13 (inactive); in test [14] it was 0.26 (inactive); in test [15] it was -0.16 (inactive). Besides, the composite z-score in test [4] was 0.211 (inactive); in test [10], -0.133; in test [11], 0.72 (inactive); in the test on XIP peptide (Xip251-270), 0.731.
For `C=CC[C@]1(C(=O)N2CCOCC2)N=C(c2ccc(OCCCO)cc2)O[C@H]1c1ccccc1N=[N+]=[N-]`, the z-score is 0.101 in test [1]; -1.01 (inactive) in [2]; -0.454 (inactive) in test [3]; -0.167 (inactive) in test [5]; 0.275 (inactive) in [6]; 1.31 (inactive) in [7]. For the same compound, the z-score was 0.844 (inactive) in [8]; -0.266 in [9]; -1.92 in test [12]; -4.01 (inactive) in [13]; -0.528 (inactive) in test [14]; -0.67 (inactive) in test [15]. Besides, the composite z-score was 0.846 (inactive) in [4], 0.179 in test [10], 0.821 (inactive) in test [11] and 0.75 in the test with XIP peptide (Xip251-270).
Regarding `CC(C)CNC(=O)[C@@]1(Cc2ccccc2I)c2ccccc2C(=O)N(Cc2ccccc2C(F)(F)F)[C@H]1c1ccc(CO)cc1`, the z-score is -0.165 in [1]; 0.428 (inactive) in test [2]; -0.0663 (inactive) in [3]; -0.0528 (inactive) in [5]; 0.0567 (inactive) in test [6]; -0.188 (inactive) in [7]. Moreover, the z-score in test [8] is 0.588 (inactive); in [9], -0.0359; in test [12], -0.538; in [13] it was -1.78 (inactive); in test [14], 0.172 (inactive); in [15] it was 0.345 (inactive). For the same compound, the composite z-score in test [4] is 0.366 (inactive); in test [10], -0.271; in [11] it was 1.43 (inactive); in the test with XIP peptide (Xip251-270), 0.875.
As to `Cc1ccc([C@H]2C(C(=O)O)=CCN2S(=O)(=O)c2ccc(C)cc2)cc1`, the z-score was -0.585 in test [1]; 0.292 (inactive) in test [2]; -0.81 (inactive) in [3]; -0.088 (inactive) in test [5]; -0.114 (inactive) in [6]; -0.429 (inactive) in test [7]. In addition, the z-score is -0.392 (inactive) in test [8]; -0.325 in test [9]; 0.546 in test [12]; -2.98 (inactive) in test [13]; 0.586 (inactive) in [14]; -0.222 (inactive) in test [15]. In addition, the composite z-score was -0.381 (inactive) in [4], 0.296 in test [10], -0.609 (inactive) in test [11] and 0.66 in the test with XIP peptide (Xip251-270).
Consider `[N-]=[N+]=NCc1ccccc1[C@H]1OC(c2ccc(OCCCO)cc2)=N[C@@]1(Cc1ccccc1)C(=O)N1CCCCC1`, for which the z-score in test [1] is 0.804; in test [2], -1.95 (inactive); in test [3], -1.71 (inactive); in test [5], -0.441 (inactive); in test [6], -0.923 (inactive); in test [7], 1.29 (inactive). Besides, the z-score is 1.25 (inactive) in test [8]; -0.941 in test [9]; -2.4 in test [12]; -4.35 (inactive) in [13]; -0.959 (inactive) in test [14]; -1.5 (inactive) in [15]. For the same compound, the composite z-score in [4] was 0.451 (inactive); in test [10], -0.0622; in [11], -0.178 (inactive); in the test on XIP peptide (Xip251-270) it was 0.625.
For the compound `COCC(=C=CC[C@H](O)c1cccc(OCCO)c1)CCO`, the z-score is 0.72 in test [1]; 0.161 (inactive) in test [2]; 0.491 (inactive) in [3]; 0.154 (inactive) in test [5]; 0.896 (inactive) in test [6]; 0.128 (inactive) in [7]. Moreover, the z-score in [8] is 0.398 (inactive); in test [9], 0.557; in test [12], 0.547; in test [13], -2.29 (inactive); in [14] it was -0.0132 (inactive); in [15], -0.479 (inactive). The composite z-score in test [4] is -0.326 (inactive); in test [10] it was 0.0153; in [11] it was 1.15 (inactive); with XIP peptide (Xip251-270), 0.433.
For the compound `CC(c1ccccc1)C(O)C1C=CC2C(=O)N(c3ccccc3)C(=O)C2N1Nc1ccccc1` (centres undefined), the z-score in [1] is -1.45; in test [2], -0.652 (inactive); in test [3], -1.4 (inactive); in [5], 0.67 (inactive); in test [6], 0.0166 (inactive); in test [7], -0.0789 (inactive). Moreover, the z-score was -0.565 (inactive) in test [8]; -1.28 in test [9]; -0.417 in test [12]; -2.4 (inactive) in test [13]; 0.2 (inactive) in test [14]; 0.175 (inactive) in test [15]. In addition, the composite z-score was -0.191 (inactive) in test [4], 0.255 in [10], 1.06 (inactive) in test [11] and 0.807 with XIP peptide (Xip251-270).
With `COc1ccc(C(O)C2C=CC3C(=O)N(C)C(=O)C3N2NC(=O)OC(C)(C)C)c2ccccc12` (centres undefined), the z-score in test [1] was -1.78; in test [2] it was -1.15 (inactive); in [3] it was -0.0317 (inactive); in test [5] it was 0.503 (inactive); in test [6] it was 1.06 (inactive); in test [7], -0.45 (inactive). Moreover, the z-score in test [8] is -0.765 (inactive); in [9], -0.993; in test [12], -0.526; in test [13] it was -4.22 (inactive); in test [14], 0.667 (inactive); in test [15] it was 0.704 (inactive). The composite z-score in test [4] was 0.799 (inactive); in [10], -0.193; in test [11] it was 0.661 (inactive); with XIP peptide (Xip251-270), 0.744.
Take `O=C1OCC=C[C@H]2OC34C=CCN(Cn5nnc6ccccc65)C(=O)[C@H]3N(CCCCCO)C(=O)[C@@H]4[C@@H]12` (some centres undefined): the z-score was 0.0883 in [1]; 0.21 (inactive) in [2]; -0.0233 (inactive) in test [3]; 0.193 (inactive) in [5]; -0.273 (inactive) in test [6]; -0.293 (inactive) in test [7]. Also, the z-score is -0.571 (inactive) in test [8]; -0.0297 in test [9]; -0.133 in test [12]; -3.27 (inactive) in test [13]; -0.288 (inactive) in [14]; -0.398 (inactive) in [15]. In addition, the composite z-score in test [4] is -1.24 (inactive); in [10] it was 0.515; in test [11] it was 0.537 (inactive); in the test with XIP peptide (Xip251-270), 0.193.
